Screening results as filed in PubChem.
Rtt109 HAT inh: C. albicans Rtt109 histone acetyltransferase inhibition; 330,000 compounds, 0.16% hits; purified Rtt109/Vps75, ThioGlo CoA-SH fluorescence, 4 h; inhibition, % at 34.9 µM; Q5AAJ8; AID 540336;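 active = inhibition of at least 50% in every replicate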
V-ATPase pHluor: alters yeast V-ATPase proton transport | response, % at 10 µM | S. cerevisiae, pHLuorin cytosolic pH fluorescence | 350,000 compounds, 0.37% hits; in the data active = response mostly above about 7.3%, no sharp cut-off; inactive = mostly below about 5.4%; note: actives read high
beta cell repl: MIN6 beta-cell proliferation induction | MIN6 cells proliferation, ATPlite luminescence, 48 h; cells starved in 0.2% serum; 100% = growth in 10% serum | proliferation, % at 10 µM | 330,000 compounds, 0.29% hits | AID 2380;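 active = compounds whose signal lies at least 3.5 SD above the mean of all wells on their plate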
HDAC3 inhib: blocks human histone deacetylase 3 | inhibition, % at 8.3 µM | 320,000 compounds, 0.15% hits | recombinant HDAC3, fluorogenic peptide/trypsin coupled, fluorescence; in the data active = inhibition above about 26%, passing the limit was not always enough
Target sequence (O15379 whole entry, looked up): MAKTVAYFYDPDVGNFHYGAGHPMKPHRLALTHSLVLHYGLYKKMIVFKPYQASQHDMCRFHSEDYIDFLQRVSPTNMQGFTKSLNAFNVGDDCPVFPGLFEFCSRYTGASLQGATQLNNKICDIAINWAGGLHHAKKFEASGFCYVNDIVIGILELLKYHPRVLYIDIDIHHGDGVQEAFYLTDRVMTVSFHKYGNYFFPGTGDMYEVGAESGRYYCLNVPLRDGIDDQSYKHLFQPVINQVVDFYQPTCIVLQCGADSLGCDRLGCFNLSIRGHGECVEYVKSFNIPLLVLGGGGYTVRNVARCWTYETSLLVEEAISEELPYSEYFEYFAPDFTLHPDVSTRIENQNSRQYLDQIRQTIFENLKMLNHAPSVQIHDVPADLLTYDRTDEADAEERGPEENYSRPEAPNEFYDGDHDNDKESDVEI
DAGLB inhibitor: diacylglycerol lipase beta (human) inhibition. 340,000 compounds, 0.059% hits. Q8NCG7. HEK293T DAGLB membrane lysate, EnzChek fluorogenic substrate. inhibition, % at 5.17 µM; in the data active = inhibition above about 34%
VATPase regulator: yeast V-ATPase proton transport regulation; shares compounds with V-ATPase pHluor; S. cerevisiae pHLuorin cytosolic pH; response, % at 10 µM; AID 602197; 980 compounds, 2% hits; in the data active = response above about 24%
Hits are given with their value. Only some compounds are listed: those with a hit (about 0.96% of all), similar ones and a draw of the others.

CCOC(=O)c1ccc(NC(=S)NC(=O)COc2ccccc2)cc1 was read as Rtt109 HAT inh inactive, V-ATPase pHluor 65, beta cell repl inactive, HDAC3 inhib inactive, DAGLB inhibitor inactive and VATPase regulator inactive.
For O=C1NC(Cc2ccccc2)c2nc3ccc(Cl)cc3c(=O)n2-c2cc(Cl)ccc21 (stereo not given) the results were beta cell repl inactive and HDAC3 inhib inconclusive.
Cc1ccc(C(=O)c2coc3ccc(OCC(=O)O)cc23)cc1 was read as Rtt109 HAT inh inactive, V-ATPase pHluor inactive, beta cell repl inactive, HDAC3 inhib inactive and DAGLB inhibitor inactive.
`Cc1ccccc1S(=O)(=O)Cc1ccc(C(=O)NCCCN2CCN(C)CC2)o1` gave Rtt109 HAT inh inactive, V-ATPase pHluor 7.6, beta cell repl inactive, HDAC3 inhib inactive, DAGLB inhibitor inactive and VATPase regulator inactive.
CCCCCOC(=O)C1=C(C)NC(=O)NC1c1ccc(N(C)C)cc1 (stereo not given) was read as Rtt109 HAT inh inactive, V-ATPase pHluor inactive, beta cell repl inactive, HDAC3 inhib inactive and DAGLB inhibitor inactive.
`COc1cccc(CNC(=O)C2CCN(c3ncnc4c3nc3n4CCCCC3)CC2)c1` gave Rtt109 HAT inh inactive, V-ATPase pHluor inactive, beta cell repl inactive, HDAC3 inhib inactive and DAGLB inhibitor inactive.
CCOC(=O)C1CCCN(c2c(NCCCN3CCCC(C)C3)c(=O)c2=O)C1 (stereo not given) was read as Rtt109 HAT inh inactive, V-ATPase pHluor 12.6, beta cell repl inactive, HDAC3 inhib inactive, DAGLB inhibitor inactive and VATPase regulator inactive.
Cc1c(Br)c([N+](=O)[O-])nn1CC(=O)Nc1c(C)n(C)n(-c2ccccc2)c1=O was read as V-ATPase pHluor inactive, beta cell repl inactive, HDAC3 inhib inactive and DAGLB inhibitor inactive.
`COc1ccc(/C=N/NC(=O)c2cccnc2)cc1CN1CCc2cc(OC)c(OC)cc2C1C` (stereo not given) gave Rtt109 HAT inh inactive, V-ATPase pHluor inactive, beta cell repl inactive, HDAC3 inhib inactive and DAGLB inhibitor inactive.
Screening CCCCCOC(=O)C1=C(C)NC(=O)NC1c1ccccc1 (stereo not given) returned Rtt109 HAT inh inactive, V-ATPase pHluor 12, beta cell repl inactive, HDAC3 inhib inactive, DAGLB inhibitor inactive and VATPase regulator inactive.
`CCCCc1cc(=O)oc2cc(OC(C)C(=O)NCCN3CCOCC3)c(Cl)cc12` (stereo not given) gave Rtt109 HAT inh inactive, V-ATPase pHluor inactive, beta cell repl inactive, HDAC3 inhib inactive and DAGLB inhibitor inactive.
Screening Cc1cc(NC(=O)CCC(=O)N(CC(=O)NC2CCCC2)Cc2ccc3c(c2)OCO3)no1 returned Rtt109 HAT inh inactive, V-ATPase pHluor 9.7, beta cell repl inactive, HDAC3 inhib inactive, DAGLB inhibitor inactive and VATPase regulator inactive.
Screening Cc1ccc(S(=O)(=O)NC(=O)Nc2cc(C)on2)cc1 returned Rtt109 HAT inh inactive, V-ATPase pHluor inactive, beta cell repl inactive, HDAC3 inhib inactive and DAGLB inhibitor inactive.
Screening O=C(CCSC1=NCCCN1)c1ccc(F)cc1 returned Rtt109 HAT inh inactive, V-ATPase pHluor inactive, DAGLB inhibitor inactive and VATPase regulator 45.2.
`COc1ccc(CCNC(=O)CS(=O)Cc2nc(-c3ccccc3Cl)oc2C)cc1OC` (stereo not given) gave Rtt109 HAT inh inactive, V-ATPase pHluor inactive, beta cell repl inactive, HDAC3 inhib inactive and DAGLB inhibitor inactive.
Cc1sc2nc(COC(=O)c3ccc(O)cc3)[nH]c(=O)c2c1C was read as Rtt109 HAT inh inactive, V-ATPase pHluor inactive, beta cell repl inactive and DAGLB inhibitor inactive.
